Assay outcomes from PubChem BioAssay.
USP2a block – USP2a (human) protease inhibition | Potency, µM (highest dose often 38.3 µM), for inactives: top-dose activity change, negative = inhibition, most hits filed as inhibitors | actives 0.01% (n = 330,000) | USP2 core, Ub-CHOP2 coupled fluorogenic reporter, 485/531 | AID 463254 | O75604;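 further: potency means the concentration at half of the fitted maximal effect; plate controls were DMSO wells for no effect and full inhibition by NEM control for full effect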
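Cell-free coupled assay: 10nM USP2 core preincubated 30min RT with compound in Tris-HCl pH 8.0/CaCl2/CHAPS buffer, then 25nM Ub-CHOP2 and 25nM reporter substrate; fluorescence (Ex 485/Em 531) read after 60min RT, normalized to NEM inhibition, concentration-response curves fitted.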
ATXN viability – viability counter-screen for ATXN expression inhibitors; S2 cells (HEK-293 line with an ATXN2-luciferase reporter) viability, CellTiter-Fluor protease fluorescence, 24 h; Potency, µM (series often up to 56.7 µM), most hits filed as cytotoxic; actives 0.49% (n = 400,000); further: potency means the concentration at half of the fitted maximal effect; nearly all actives have a fitted effect of over 40% in size
USP1-UAF1 inh – inhibitors of human USP1/UAF1 deubiquitinase | recombinant USP1/UAF1, Ub-Rhodamine cleavage fluorescence | Potency, µM (top dose mostly 57.1 µM), for the others: at the top dose activity change, negative = inhibition, most hits filed as inhibitors | actives 0.23% (n = 390,000); further: potency means the concentration at half of the fitted maximal effect; on the % scale 0 is the no-effect control and ±100 the full control effect; nearly all actives have a fitted effect of over 60% in size
Target sequence (O94782 whole entry, looked up): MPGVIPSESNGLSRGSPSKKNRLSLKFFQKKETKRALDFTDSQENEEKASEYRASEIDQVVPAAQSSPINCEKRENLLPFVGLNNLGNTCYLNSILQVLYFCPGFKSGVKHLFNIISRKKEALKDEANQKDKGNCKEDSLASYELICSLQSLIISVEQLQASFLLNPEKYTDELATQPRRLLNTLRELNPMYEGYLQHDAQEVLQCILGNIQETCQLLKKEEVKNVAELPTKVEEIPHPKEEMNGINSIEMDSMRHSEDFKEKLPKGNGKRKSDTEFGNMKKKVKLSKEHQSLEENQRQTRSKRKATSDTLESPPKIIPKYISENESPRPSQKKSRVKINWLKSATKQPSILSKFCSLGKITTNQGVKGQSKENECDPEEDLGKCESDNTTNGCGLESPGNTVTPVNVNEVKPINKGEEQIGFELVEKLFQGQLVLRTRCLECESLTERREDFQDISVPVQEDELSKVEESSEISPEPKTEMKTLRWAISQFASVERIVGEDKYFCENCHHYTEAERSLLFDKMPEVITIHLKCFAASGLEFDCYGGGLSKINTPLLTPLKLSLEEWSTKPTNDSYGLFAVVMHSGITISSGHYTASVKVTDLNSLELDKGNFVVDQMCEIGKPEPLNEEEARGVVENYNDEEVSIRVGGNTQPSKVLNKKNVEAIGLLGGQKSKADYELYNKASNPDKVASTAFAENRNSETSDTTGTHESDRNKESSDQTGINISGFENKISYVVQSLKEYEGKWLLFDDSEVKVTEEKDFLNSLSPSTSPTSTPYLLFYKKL
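High-throughput fluorogenic screen: 1nM USP1/UAF1 complex, Ub-Rho substrate 150nM final, 50mM HEPES pH 7.8 with 0.5mM EDTA, 0.1 mg/ml BSA, 1mM TCEP and 0.01% Tween-20.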
IL-1B inflam inh – inhibitors of inflammasome signaling (IL-1 beta secretion). activity change, % at 57.5 µM. actives 4.7% (n = 360,000). THP-1 LPS/ATP IL-1B secretion, AlphaLISA, 16 h; hits give low values; in the data active means activity change below about -50%; inconclusive means mostly about -30% to -49%; further: on the % scale 0 is the no-effect control and ±100 the full control effect
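Secreted IL-1B measured by AlphaLISA bead assay after 16 h compound exposure of THP-1 cells; compounds (final up to 57.5 uM) added 1 h before LPS (250 ng/mL) and ATP (1.25 mM) stimulation; lower signal means less secretion.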
ATXN2 expr inh – reduces ATXN2 reporter expression in HEK-293 cells | HEK-293 ATXN2-luciferase reporter, luminescence, 24 h | Potency, µM (doses to about 57 µM), without a hit: at the highest dose activity change, negative = inhibition, actives largely listed as inhibitors | actives 0.72% (n = 360,000) | AID 1745845; further: potency means the concentration at half of the fitted maximal effect; on the % scale 0 is the no-effect control and ±100 the full control effect; nearly all actives have a fitted effect of over 55% in size
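ATXN2-luciferase reporter cells (luciferase flanked by upstream and downstream ATXN2 gene portions) were treated 24 h at 37 °C with compounds at up to 57 uM. SteadyGlo luminescence gave expression; GF-AFC fluorescence gave viability.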
* hit, by the source's call; i = inactive; u = inconclusive; x = no result given; ! = not active in a repeat; [ ] = dose if it differs, or a comment. A selection: hits, their analogues and other compounds. The true share with any hit is near 4.8%. Unless noted, the call rests on the fitted dose curve; in most records, active means well fitted curve in the direction sought with a large enough effect; inconclusive means small, poorly fitted or top-dose-only effect, or another doubt; inactive means no such curve, though single readings can be large; an effect the other way counts as inactive or inconclusive.

SMILES | USP2a block | ATXN viability | USP1-UAF1 inh | IL-1B inflam inh | ATXN2 expr inh
COc1ccc2cc(/C=C3\SC(=S)NC3=O)c(N3CCOCC3)nc2c1 | 1.2% | u | -19.5% | -68.9* | -9.9%
COC(=O)c1ccccc1-c1cc(C)cc2c1OC(CNC(=O)c1occc1C)C2 (stereo not drawn) | x | i | x | x | x
O=C1C(Cl)=C(Nc2cccc(O)c2)C(=O)N1Cc1ccccc1 | 4.3% | i | -25.3% | -98.2* | -25.0%[11.3 µM]
COc1ccccc1-c1sc2ccccc2c1C#Cc1ccc(N(C)C)cc1 | -7.0% | x | -10.4% | 2.7 | -4.5%
O=C(Nc1nnc(S(=O)(=O)N2CCN(c3ccc(F)cc3)CC2)s1)c1ccco1 | 1.3% | i | -13.3% | 6.8 | 21.5%
C=CCN1C(=O)/C(=C/C=C2/N(CC)c3ccc(S(=O)(=O)N(C)C)cc3N2CC)SC1=S | u | 0.891µM* | 28.2µM* | 13.2 | x
CCSc1nnc2n(-c3cccc(C)c3)c(=O)c3c4c(sc3n12)CCCC4 | x | u | -20.6% | x | -5.2%
CN(C(=O)CSCC(=O)Nc1ccc(Cl)cc1)C1CCCCC1 | -3.4% | i | -12.3% | -53.2* | -27.1%
Cc1ccc(NC(=O)CCCCCC2NC(=O)NC2C)cc1 (stereo not drawn) | -0.7% | i | 1.7% | -95.3* | -7.5%
CCCCCN(C(=O)CCC(=O)OCCOc1ccccc1)c1c(N)n(CCCC)c(=O)[nH]c1=O | -0.1% | i | -18.4% | -1.0 | -5.0%
CN(Cc1ccccc1)CC(O)COc1ccc(CNCCc2cccnc2)cc1 (stereo not drawn) | 0.0% | u | -21.7% | 0.0 | x
Cc1cc(=O)c(C(=O)NCCCc2ccncc2)c2n1-c1ccccc1SC(c1cccs1)C2 (stereo not drawn) | x | i | x | x | x
c1ccc(-n2cc(CN3CCC(N4CCOCC4)CC3)c(-c3ccc4c(c3)OCO4)n2)cc1 | 1.4% | i | -8.1% | -66.5* | -26.1%
O=C(Nc1ccc2c(c1)OCO2)c1cnn2c(C(F)(F)F)cc(-c3ccco3)nc12 | 3.0% | i | -12.6% | 32.3 | -4.2%
NC(=O)NS(=O)(=O)c1ccc(Cl)cc1 | x | i | x | x | 7.6%
Cc1cc(C)c2sc(N(CCCN(C)C)C(=O)c3ccc(S(=O)(=O)N4CCc5ccccc5C4)cc3)nc2c1 | -4.2% | x | x | x | x
Cc1nn(-c2ccccc2)c(Cl)c1/C=N/NC(N)=O | -9.9% | i | -10.1% | x | 10.4%
COc1cccc(OC)c1OCCN1CCN(C(c2ccccc2)c2ccccc2)CC1 | -1.9% | i | -9.3% | -52.7* | -33.4%
O=C(c1cccs1)N1CCN=C1SCc1cccnc1 | 0.6% | i | 0.5% | -78.0* | 18.1%
COc1ccc(NS(=O)(=O)c2ccc(NC(=S)NC(=O)/C=C/c3ccccc3)cc2)nn1 | 4.2% | i | -22.9% | -61.5* | 0.8%
Cc1ccc(C)c(C(C)NC(=O)c2ccc(Br)o2)c1 (stereo not drawn) | 3.2% | i | 3.1% | -57.2* | -9.1%
CCOC(=O)C(C(=O)OCC)C1OC(=O)c2cc3c(cc21)C(=O)OC3C(C(=O)OCC)C(=O)OCC (stereo not drawn) | 2.6% | i | -12.1% | -97.7* | -21.2%
O=C1C(Cl)=C(NCCc2ccccc2)C(=O)c2ccccc21 | x | i | u | u | 31.6µM*
CCn1c(SCC#N)nc2c(c1=O)C1(CCCC1)Cc1ccccc1-2 | -0.8% | i | -22.4% | -6.7 | 0.4%
O=C(Nc1nccs1)c1c(O)c2c([nH]c1=O)CCCC2 | 2.5% | i | -7.1% | 34.5 | 85.3%
SMILES | USP2a block | ATXN viability | USP1-UAF1 inh | IL-1B inflam inh | ATXN2 expr inh
O=C(NCC1CCC2(CCN(Cc3ccccc3O)CC2)O1)C1CCCO1 (stereo not drawn) | x | i | x | x | x
CCCC(=O)NC(c1ccc2c(c1)OCO2)c1cc(Cl)c2cccnc2c1O (stereo not drawn) | 0.2% | i | -13.7% | -82.1* | 8.91µM*
CSc1cccc(NC(=S)N2CCCN(Cc3cccc(Cl)c3)C2)c1 | -0.3% | i | -26.1% | -82.3* | u
Cc1cc(S(=O)(=O)Nc2ccc(C(=O)NCCCN3CCOCC3)cc2)ccc1F | 0.6% | i | -7.0% | 4.6 | 5.6%
O=C(CSc1nnnn1Cc1ccccc1)NC1CCCCC1 | 0.3% | i | -16.0% | 43.2 | 1.6%
CCCc1c(-c2cccc(Cl)c2)ncn1CCc1ccccc1OC | x | 22.4µM* | x | -21.4 | u
COc1ccc(-c2noc(CCC(=O)O)n2)cc1 | 1.2% | i | -12.4% | 1.3 | -8.4%
CCOC(=O)C1(Cc2ccccc2C(F)(F)F)CCN(C(C)CSC)CC1 (stereo not drawn) | 2.3% | i | -2.8% | 22.5 | x
COc1ccc(C(=O)Nc2nnc(SCC(=O)NC3CC3)s2)cc1 | 0.5% | i | -16.2% | 5.2 | u
COc1ccc2ccccc2c1CN1CCc2nnc(CNC(=O)c3cccc(F)c3)n2CC1 | x | i | x | x | x
CC(C)CC(N)c1csc(NC(=O)c2cc(C(C)(C)C)nn2Cc2ccccc2)n1 (stereo not drawn) | x | x | x | -114.2* | u
O=c1cc(-c2ccccc2)[nH]n1-c1ccc([N+](=O)[O-])cc1 | 0.0% | x | -24.8% | -63.8* | u
N#Cc1ccc(Oc2ccc(S(=O)(=O)N3CCOCC3)cn2)cc1 | 0.5% | i | -15.9% | 1.4 | 9.5%
O=C(CCl)N(c1ccc(Cl)cc1)c1c[nH]c2ccccc12 | -5.3% | 17.8µM* | -8.1% | -108.7* | u
COc1cccc(CNC(=O)CCC2CCCN(C(=O)c3cc4ccccc4o3)C2)c1 (stereo not drawn) | 1.0% | i | -4.7% | -90.4* | -5.3%
Cc1cccn2c(=O)c3cc(C(=O)NCc4ccco4)c(=N)n(C4CCCCC4)c3nc12 | -1.9% | x | -18.3% | -98.1* | -15.6%
CN1CCN(/N=C/c2ccc(-c3ccc([N+](=O)[O-])cc3Cl)o2)CC1 | 2.7% | x | -23.6% | -80.5* | 16.6%
C[C@@H](CN1C2=NC[C@H](Cc3ccccc3)N2C[C@H]1Cc1ccc(O)cc1)NC(=O)CCC1CCCCC1 | -3.0% | 22.4µM* | u | u | 28.2µM*
CCCCc1ccc(NC(=O)CSc2nc(=O)n(CCN(C)C)c3c2CCC3)cc1 | 0.7% | u | -13.6% | -72.3* | -11.6%
N=c1n(Cc2ccccc2)c2ccccc2n1Cc1ccccc1 | 1.4% | i | 2.2% | x | u
O=C(c1ccc(Cl)cc1)C(CN1CCCCC1)c1ccccc1 (stereo not drawn) | 2.0% | x | u | -103.3* | u
CCCn1c(/C=C/c2cc[n+](C)cc2)nc2ccccc21 | 3.7% | x | -12.5% | -8.3 | -4.2%
CCOC(=O)c1ccccc1NC(=O)CSc1nccn1Cc1ccco1 | x | x | -1.1% | x | x
CC(C)(C)NC(=O)C(c1ccc(F)cc1)N(Cc1cccs1)C(=O)c1ccc(CN2CCOCC2)o1 (stereo not drawn) | -0.3% | i | 2.6% | -52.7* | -0.9%
